Measured values from article PMC4336329 (PLoS ONE, 2015).
Screen size: about 310,000 compounds; about 2,200 (0.71%) showed an effect of 50% or more. The effect is printed as a negative number. The full list was thinned out, with strong results kept by preference.

These compounds were tested against human ether-à-go-go-related gene (hERG) potassium channel (human, UniProt Q12809) (assay: primary screen, population patch clamp on CHO cells stably expressing hERG; higher = less effect of the substance).
Chain of human ether-à-go-go-related gene (hERG) potassium channel (Q12809 whole entry, looked up): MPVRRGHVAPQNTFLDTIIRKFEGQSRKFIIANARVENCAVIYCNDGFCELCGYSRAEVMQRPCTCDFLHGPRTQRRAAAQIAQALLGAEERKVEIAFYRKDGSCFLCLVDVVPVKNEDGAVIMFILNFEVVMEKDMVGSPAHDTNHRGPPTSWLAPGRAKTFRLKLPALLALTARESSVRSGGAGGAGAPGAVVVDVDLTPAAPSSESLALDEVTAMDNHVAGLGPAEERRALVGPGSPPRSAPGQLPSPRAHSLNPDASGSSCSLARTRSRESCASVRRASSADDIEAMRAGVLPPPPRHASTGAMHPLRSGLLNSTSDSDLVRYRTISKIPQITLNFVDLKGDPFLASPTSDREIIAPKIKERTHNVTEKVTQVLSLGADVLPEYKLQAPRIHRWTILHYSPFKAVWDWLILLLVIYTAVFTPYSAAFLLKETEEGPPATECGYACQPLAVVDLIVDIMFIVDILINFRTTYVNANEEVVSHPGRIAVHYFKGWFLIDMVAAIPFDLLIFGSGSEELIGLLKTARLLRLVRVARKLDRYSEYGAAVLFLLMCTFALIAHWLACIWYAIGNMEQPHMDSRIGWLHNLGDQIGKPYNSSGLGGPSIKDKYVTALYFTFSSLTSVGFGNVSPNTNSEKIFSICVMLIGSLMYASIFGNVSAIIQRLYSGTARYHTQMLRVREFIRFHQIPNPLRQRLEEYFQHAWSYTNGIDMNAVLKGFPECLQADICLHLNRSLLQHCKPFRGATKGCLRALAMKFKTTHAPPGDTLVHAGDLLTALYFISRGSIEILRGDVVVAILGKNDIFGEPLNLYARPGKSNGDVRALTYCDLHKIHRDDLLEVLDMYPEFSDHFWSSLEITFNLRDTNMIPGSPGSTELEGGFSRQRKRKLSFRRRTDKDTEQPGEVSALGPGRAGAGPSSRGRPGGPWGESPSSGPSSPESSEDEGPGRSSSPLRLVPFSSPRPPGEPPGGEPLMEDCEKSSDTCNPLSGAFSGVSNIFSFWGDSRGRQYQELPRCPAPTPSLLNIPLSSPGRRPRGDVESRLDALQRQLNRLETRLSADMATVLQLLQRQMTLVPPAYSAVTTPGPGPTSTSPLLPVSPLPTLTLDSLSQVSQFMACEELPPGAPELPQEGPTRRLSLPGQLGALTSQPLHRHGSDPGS

Compared with `Cc1ccccc1C(=O)Nc1ccccc1C(=O)N1CCC(C)CC1`, `COC(=O)c1ccccc1NC(=O)CN1CCC(C)CC1` is lower in “hERG current change (%, negative = inhibition) at 1uM” value: 11.7% for the first, -0.0967% for the second.

Compared with `COC(=O)c1ccc(Cn2cnc3c(cnn3-c3ccc(C)c(C)c3)c2=O)o1`, `COc1ccc(N(CC(=O)NCc2ccc(C)cc2)S(=O)(=O)c2c(C)[nH]c(=O)[nH]c2=O)cc1` is higher in “hERG current change (%, negative = inhibition) at 1uM” value: 7.86% for the first, 16% for the second.

Going from `Cc1c(-c2ccccc2)oc2c(C(=O)OCC(=O)Nc3cccc(F)c3)cccc2c1=O` to `COC(=O)c1ccccc1NC(=O)CN1CCN(Cc2ccccc2)CC1`, the “hERG current change (%, negative = inhibition) at 1uM” value falls from 5.94% to -69.6%.

Compared with `COc1ccccc1NC(=S)NC(NC(=O)c1ccco1)C(Cl)(Cl)Cl` (stereo not drawn), `NC(=O)c1ccccc1NC(=O)CN1CCN(Cc2ccccc2)CC1` is lower in “hERG current change (%, negative = inhibition) at 1uM” value: 4.44% for the first, -77.7% for the second.

Compared with `COc1ccc(NC(=O)c2cccc(S(=O)(=O)N3CCCC3)c2)cc1OC`, `COc1ccc(NC(=O)c2ccc(S(=O)(=O)N3CCCC3)cc2)cc1OC` is lower in “hERG current change (%, negative = inhibition) at 1uM” value: 2.14% for the first, -102% for the second.

Compared with `COc1ccc(C(=O)Nc2ccc(S(=O)(=O)N3CCCCC3)cc2)cc1OC`, `COC(=O)c1ccccc1NC(=O)CN1CCCCC1` is higher in “hERG current change (%, negative = inhibition) at 1uM” value: -0.152% for the first, 32.9% for the second.

First: CCCN1CCC[C@@H]2Cc3nc(N)ncc3C[C@H]21.Cl
Second: Cc1cc(Br)ccc1OCCN1CCCC1.O=C(O)C(=O)O
The “hERG current change (%, negative = inhibition) at 1uM” value of the first is higher: 8.86% for the first, -7.85% for the second.

Going from `NC(=O)c1ccc(NC(=O)CCC(=O)c2cccs2)cc1` to `NNC(=O)c1ccc(-c2ccccc2F)cc1`, the “hERG current change (%, negative = inhibition) at 1uM” value rises from 9.21% to 14.8%.

Going from `O=C(Nn1cnnc1)c1cc([N+](=O)[O-])cc([N+](=O)[O-])c1` to `Cc1cc(C)cc(NC(=O)CCNS(=O)(=O)c2ccc3c(c2)oc(=O)n3C)c1`, the “hERG current change (%, negative = inhibition) at 1uM” value rises from 5.11% to 9.33%.

Compared with `CCn1cc(C2=NC(C)CO2)c2ccccc21` (stereo not drawn), `CCN(CC)CCCNC(=O)c1c(O)c2ccccc2n(Cc2ccccc2)c1=O.Cl` is lower in “hERG current change (%, negative = inhibition) at 1uM” value: -0.637% for the first, -12.3% for the second.

Compared with `O=C(CN1CCCCCC1)Nc1ccc(Cl)cn1`, `NC(=O)c1ccccc1NC(=O)CN1CCCCCC1` is higher in “hERG current change (%, negative = inhibition) at 1uM” value: 6.51% for the first, 13.4% for the second.

Going from `Cc1cccc(NC(=O)CN2CCN(CC(=O)NCc3ccc(Cl)cc3Cl)CC2)c1C` to `NC(=O)c1ccccc1NC(=O)CN1CCN(Cc2ccc(Cl)cc2Cl)CC1`, the “hERG current change (%, negative = inhibition) at 1uM” value falls from 4.8% to -75.8%.

First: O=C(CN1CCN(Cc2ccccc2)CC1)Nc1ccc(Cl)cn1
Second: O=C(CN1CCN(Cc2ccccc2)CC1)Nc1ccc(Cl)cc1
The “hERG current change (%, negative = inhibition) at 1uM” value of the first is lower: -70% for the first, -32.3% for the second.

Compared with `COC(=O)c1ccccc1NC(=O)CN1CCCCCC1`, `COC(=O)c1ccccc1NC(=O)CN1CCOCC1` is lower in “hERG current change (%, negative = inhibition) at 1uM” value: 16.5% for the first, 5.34% for the second.

Going from `COC(=O)c1ccccc1NC(=O)CN1CCN(C23CC4CC(CC(C4)C2)C3)CC1` to `O=C(CN1CCN(Cc2ccccc2F)CC1)Nc1ccccc1Cl`, the “hERG current change (%, negative = inhibition) at 1uM” value rises from -75% to 8.26%.

Compared with `CCOCCCNS(=O)(=O)c1ccc2c(c1)oc(=O)n2CC(=O)OCC`, `CCN(c1cccc(C)c1)S(=O)(=O)c1ccc(-c2ccc(=O)[nH]n2)o1` is higher in “hERG current change (%, negative = inhibition) at 1uM” value: 10.3% for the first, 12.8% for the second.

Compared with `COCCN1CCN(C(=O)C2CCC(=O)N(Cc3ccccc3F)C2)CC1` (stereo not drawn), `O=C(O)C(=O)O.c1ccc(CN2CCN(CCOCCOc3ccc4c(c3)CCC4)CC2)cc1` is higher in “hERG current change (%, negative = inhibition) at 1uM” value: 9.05% for the first, 11.6% for the second.

First: COc1c(/C=N/NC(=O)c2ccccc2O)c(CCN(C)C(C)=O)cc2c1OCO2
Second: COc1ccccc1/C=C/C(=O)NCC(=O)N/N=C(\CCC(=O)O)c1ccccc1
The “hERG current change (%, negative = inhibition) at 1uM” value of the first is higher: 8.13% for the first, -2.9% for the second.

Going from `Cc1ccccc1N1C(=O)c2ccccc2NC1c1ccncc1` (stereo not drawn) to `CC1CC(=O)Nc2ccccc2N1C(=O)Nc1ccc(F)cc1` (stereo not drawn), the “hERG current change (%, negative = inhibition) at 1uM” value falls from 13% to 9.77%.

First: Nc1nnc(C(F)(F)F)s1
Second: CC(C)CCN(C(=S)Nc1cccc(C(F)(F)F)c1)C(C)c1ccccn1 (stereo not drawn)
The “hERG current change (%, negative = inhibition) at 1uM” value of the first is lower: 4.92% for the first, 10.7% for the second.

Compared with `CSc1ccc(/C=N/NC(=O)CN2CCN(Cc3ccc(Cl)cc3)CC2)cc1`, `CSc1ccc(/C=N/NC(=O)CN2CCN(Cc3ccc(C)cc3)CC2)cc1` is higher in “hERG current change (%, negative = inhibition) at 1uM” value: 2.29% for the first, 2.67% for the second.

Going from `O=C(CN1CCN(Cc2ccccc2)CC1)Nc1ccccc1-c1ccccc1` to `CSc1ccc(/C=N/NC(=O)CN2CCN(Cc3ccccc3)CC2)cc1`, the “hERG current change (%, negative = inhibition) at 1uM” value falls from -39.6% to -60%.

Going from `Cc1nc2cc3nc(C)sc3cc2s1` to `COCC(=O)N1CCC(Oc2ccc(C(=O)NCc3cnc(C)cn3)cc2)CC1`, the “hERG current change (%, negative = inhibition) at 1uM” value rises from 3.19% to 13%.

Going from `O=C(O)C(=O)O.c1ccc(-c2ccccc2OCCCN2CCCCC2)cc1` to `O=C(O)C(=O)O.c1ccc(-c2ccccc2OCCN2CCCCC2)cc1`, the “hERG current change (%, negative = inhibition) at 1uM” value rises from -69.1% to -4.98%.

Going from `O=C(O)C(=O)O.O=C(c1ccccc1)c1ccc(OCCOCCN2CCN(Cc3ccccc3)CC2)cc1` to `O=C(O)C(=O)O.O=C(c1ccccc1)c1ccc(OCCCN2CCCC2)cc1`, the “hERG current change (%, negative = inhibition) at 1uM” value rises from -82.8% to -29.9%.

Compared with `O=C(O)C(=O)O.c1ccc(-c2ccccc2OCCOCCN2CCCCC2)cc1`, `CC1CCN(CCOc2ccccc2-c2ccccc2)CC1.O=C(O)C(=O)O` is higher in “hERG current change (%, negative = inhibition) at 1uM” value: -18.9% for the first, -8.4% for the second.

Going from `CC1CCN(CCCCOc2ccccc2-c2ccccc2)CC1.O=C(O)C(=O)O` to `CN1CCN(CCCCOc2ccccc2-c2ccccc2)CC1.O=C(O)C(=O)O`, the “hERG current change (%, negative = inhibition) at 1uM” value rises from -74.9% to 16.8%.

First: Cc1cc(Br)ccc1OCCOCCN1CCCC1.O=C(O)C(=O)O
Second: Cc1cc(Br)ccc1OCCCCN1CCCCC1.O=C(O)C(=O)O
The “hERG current change (%, negative = inhibition) at 1uM” value of the first is higher: -9.41% for the first, -66.6% for the second.

For `CCOc1cc(C2/C(=C(/O)c3ccc(OC(C)C)cc3)C(=O)C(=O)N2CCCOC)ccc1O` (stereo not drawn), the “hERG current change (%, negative = inhibition) at 1uM” value was 21.3%.
